Nrf2 block: blocks Nrf2 signaling. A549 ARE-Fluc reporter, luciferase luminescence, 18-24 h. Potency, µM (top dose mostly 46 µM), inactives show at the highest dose activity change, negative = inhibition, hits mostly inhibitors. hit rate 2.1% among 360,000; note: % is set by controls: 0 for no effect and ±100 for the full control effect; nearly all actives have a fitted effect of over 60% in size
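Nrf2 function is reported as luminescence of an ARE-controlled luciferase in A549 cells. Compounds were tested at several concentrations, and a CellTiter-Fluor read on the same wells flagged cytotoxicity.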
HepG2 tox-1: kills HepG2 cells in TGF-b inhibitor counter-screen | hit rate 0.76% among 410,000 | Potency, µM (highest dose often 46.1 µM), for inactives: at the top dose activity change, negative = cytotoxicity, most hits filed as cytotoxic | HepG2 CAGA-GFP viability, ATP luminescence, 18 h
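CellTiter-Glo luminescence gave cytotoxicity after 18 hours at 37 degrees C. The cells were HepG2 CAGA-GFP in 1% FBS DMEM, stimulated with 500 pg/mL TGF-beta after compound addition. %Activity was normalised to no-cell wells (complete cell-killing) and DMSO (no toxicity), and curves were fitted and classified.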
A549 viability: counter-screen for Nrf2 inhibitors: cytotoxicity in A549 cells; A549 ARE-Fluc cells, CellTiter-Fluor viability, 18-24 h; hit rate 0.16% among 390,000; Potency, µM (titrated, usually from 46 µM), without a hit: at the top dose activity change, negative = cytotoxicity, most hits filed as inhibitors; note: % is set by controls: 0 for no effect and ±100 for the full control effect
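A549 ARE-Fluc cells in 5% FBS OPTI-MEM, 5000 cells/well, rested 2 h then exposed to compounds in concentration-response for 18-24 h at 37 °C. Viability by CellTiter-Fluor fluorescence (Ex 405/Em 525) after 30 min; luciferase luminescence (BugLite, 15 min, RT) read afterwards.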
TGFb SMAD3 inh: blocks TGF-b signaling; HepG2 CAGA-GFP TGF-b/SMAD3 reporter, GFP fluorescence, 18 h; TGF-beta stimulated, 500 pg/mL final; Potency, µM (series often up to 46.1 µM), without a hit: at the highest dose activity, negative = inhibition, actives largely listed as inhibitors; hit rate 1.2% among 410,000; note: % is set by controls: 0 for no effect and ±100 for the full control effect; nearly all actives have a fitted effect of over 65% in size
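HEPG2 CAGA-GFP, 1000 cells/well; 2 h settle, 37 C; cpd via pin tool; TGF-b 500 pg/mL final; 18 h, 37 C; GFP imaging ex488/em500-530; %Activity normalised to -TGF-b and +DMSO controls; CRC fit, curve class.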
Nrf2 activator: Nrf2 pathway activation; AREc32 ARE-luciferase reporter (MCF7-derived line), luminescence, 24 h; hit rate 0.31% among 410,000; Potency, µM (top dose mostly 46.1 µM), inactives show at the highest dose activation, actives largely listed as activators; note: % of control where 0% means no effect; nearly all actives have a fitted effect of over 65% in size
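Luminescent ARE reporter assay in AREc32_Fluc cells: overnight plating at 37 deg C, 24 hr compound incubation, Steady-Glo added, 30 min RT before reading.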
TGFb CAGA inh: confirmation of TGF-b signaling inhibitors in HepG2 reporter cells; shares compounds with TGFb SMAD3 inh; HepG2 CAGA-GFP TGF-b reporter, GFP fluorescence, 18 h; cells stimulated with TGF-beta, 500 pg/mL; Potency, µM (titrated, usually from 46.1 µM), for inactives: top-dose activity, negative = inhibition, actives largely listed as inhibitors; hit rate 63% among 1,600; AID 720534; note: % is set by controls: 0 for no effect and ±100 for the full control effect; nearly all actives have a fitted effect of over 65% in size
HepG2 tox-2: HepG2 cytotoxicity, TGF-b inhibitor counterscreen; HepG2 CAGA-GFP viability, ATP luminescence, 18 h; cells stimulated with TGF-beta, 500 pg/mL; hit rate 27% among 1,600; Potency, µM (doses to about 46.1 µM), without a hit: at the top dose activity, negative = cytotoxicity, hits mostly inhibitors; shares compounds with TGFb SMAD3 inh; note: % is set by controls: 0 for no effect and ±100 for the full control effect; nearly all actives have a fitted effect of over 70% in size
CCL64 TGFb inh: blocks TGF-b signaling in CCL64 reporter cells. shares compounds with TGFb SMAD3 inh. CCL64 CAGA-GFP reporter, TGF-b stimulated, GFP fluorescence, 18 h. Potency, µM (titrated, usually from 46.1 µM), without a hit: at the highest dose activity, negative = inhibition, actives largely listed as inhibitors. hit rate 41% among 1,600. AID 720536; note: nearly all actives have a fitted effect of over 65% in size
TGFb COP inh: TGF-b inhibition validated with COP promoter. AID 720537. Potency, µM (titrated, usually from 46.1 µM), for the others: at the highest dose activity, negative = inhibition, usual class: inhibitors. shares compounds with TGFb SMAD3 inh. HepG2 COP-GFP TGF-b reporter, GFP fluorescence, 18 h; cells stimulated by added recombinant TGF-beta. hit rate 3% among 1,600; note: nearly all actives have a fitted effect of over 70% in size
An asterisk follows results filed as active; u = inconclusive; x = no result given; [ ] = another dose, or the depositor's remark. Most compounds without a hit are left out; they make up all but 3.6% or so of the library. Calls come from the whole dose curve; as a rule, active = well fitted curve in the direction sought with a large enough effect; inconclusive = small, poorly fitted or top-dose-only effect, or another doubt; inactive = no such curve, though single readings can be large; an effect the other way counts as inactive or inconclusive. Potency is the fitted concentration of half-maximal effect.

SMILES | Nrf2 block | HepG2 tox-1 | A549 viability | TGFb SMAD3 inh | Nrf2 activator | TGFb CAGA inh | HepG2 tox-2 | CCL64 TGFb inh | TGFb COP inh
COc1ccccc1N1C(=NC(=O)CCC2CCCC2)SC2CS(=O)(=O)CC21 (centres undefined) | 1.8% | -9.5% | 1.2% | -6.7% | -0.4% | x | x | x | x
O=C(NCC(c1ccco1)N1CCc2ccccc21)C(=O)Nc1ccc(F)cc1F (centres undefined) | u | 9.2% | -14.3% | u | -0.3% | 13µM* | 0.3% | 11.6µM* | -1.8%
O=C(NC1=C(Nc2ccc(Cl)cc2)C(=O)c2ccccc2C1=O)c1ccccc1 | u | 28.2µM* | -18.7% | 8.91µM* | 0.0% | 14.6µM* | 20.6µM* | u | -27.7%
CS(=O)(=O)CCC(C(=O)N1CCOCC1)N1C(=O)c2cc(Cl)c(Cl)cc2C1=O (centres undefined) | u | 3.2% | -4.0% | -7.4% | -0.8% | x | x | x | x
CCn1cc(S(=O)(=O)CC(=O)Nc2cccc(C)c2)c2ccccc21 | 11.6% | -3.8% | 1.4% | -2.0% | -0.1% | x | x | x | x
C=CCn1c(=NC(=O)c2ccc(S(=O)(=O)N3CCc4ccccc4C3)cc2)sc2cc(S(N)(=O)=O)ccc21 | u | -18.6% | -2.1% | 1.4% | -1.9% | x | x | x | x
NC(=O)c1ccsc1NC(=O)c1ccc(S(=O)(=O)N2CCCc3ccccc32)cc1 | 18.4µM* | -16.0% | u | 11.2µM* | -3.8% | 5.17µM* | u | 16.4µM* | -1.1%
COCCc1nc2ccc(C(=O)N3CCCC(CCCO)C3)cc2o1 (centres undefined) | 1.7% | 3.1% | -0.5% | 9.3% | -0.7% | x | x | x | x
O=C1CC(c2nnc(Cc3c(F)cccc3Cl)o2)CN1c1ccccc1 (centres undefined) | u | -0.2% | 12.4% | 3.8% | 3.2% | x | x | x | x
O=C(Nc1cccc(OCC(=O)N2CCOCC2)c1)c1cccc([N+](=O)[O-])c1 | -13.9% | 18.0% | -3.0% | 10.3% | 0.0% | x | x | x | x
Cc1cc(Oc2ccccc2)nc(NCc2ccccc2)n1 | 2.0% | 3.1% | 0.4% | 6.9% | 2.2% | x | x | x | x
CC(=O)Nc1ccc(NC2=C(Cl)C(=O)c3ccccc3C2=O)cc1 | u | 3.55µM* | u | 3.55µM* | 23.7% | 5.17µM* | 14.6µM* | 2.91µM* | u
CCC1CCCCN1S(=O)(=O)c1ccc(NC(=O)c2nc(S(C)(=O)=O)ncc2Cl)cc1 (centres undefined) | u | 3.98µM* | u | 4.47µM* | -2.2% | 3.66µM* | 6.51µM* | 2.06µM* | 9.2µM*
COc1ccc(CNC(=S)N/N=C/c2ccc(O)c(OC)c2)cc1 | u | -26.9% | 0.0% | 11.2µM* | 13.8% | -11.4% | -25.2% | -17.8% | 1.4%
Cc1cccc(C)c1N=Cc1c(O)n(-c2nccs2)c(=O)c2ccccc12 | -22.9% | 5.5% | -16.8% | -4.7% | 2.6% | x | x | x | x
O=C1CS(=O)(=O)N(Cc2ccc(F)cc2)c2ccccc21 | 19.1% | -4.8% | -0.3% | u | 2.5% | x | x | x | x
CC(C)(C)NS(=O)(=O)c1cccc(S(=O)(=O)c2cccc(S(=O)(=O)NC(C)(C)C)c2)c1 | u | -10.7% | -9.8% | 12.6µM* | -0.4% | 14.6µM* | u | -23.4% | 10.9%
